Assay outcomes: PubChem, several laboratories
SENP8 block-1: SENP8 protease inhibition. Q96LD8. purified SENP8, Z-RLRGG-aminoluciferin cleavage, luminescence. inhibition, % at 10 µM. actives 1.2% (n = 330,000). AID 2540; in the data active means inhibition above about 50%
Target sequence (Q96LD8 whole entry, looked up): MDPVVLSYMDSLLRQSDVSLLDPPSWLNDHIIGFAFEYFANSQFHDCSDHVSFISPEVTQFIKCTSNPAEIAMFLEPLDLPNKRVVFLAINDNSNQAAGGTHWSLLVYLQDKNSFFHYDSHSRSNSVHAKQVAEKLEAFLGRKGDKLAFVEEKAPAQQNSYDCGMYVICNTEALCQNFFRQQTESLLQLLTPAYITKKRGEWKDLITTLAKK
Platelet DG rel: modulates dense granule release in human platelets | inhibition, %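 (compounds screened at 7.5 µM in platelet-rich plasma)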 | human platelet-rich plasma, SFLLRN dense granule ATP release, luminescence | AID 1663 | actives 0.22% (n = 300,000);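 active means mean replicate score, as percent of positive control, at or above 50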
SENP6 inh: SENP6 protease inhibition; Q9GZR1; actives 1.8% (n = 330,000); inhibition, % at 10 µM; Recombinant SENP6 catalytic domain, aminoluciferin luminescence; AID 2599;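 active means inhibition above about 50% at the single tested dose, limit read from the data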
Target sequence (Q9GZR1 628-1112 limits assumed): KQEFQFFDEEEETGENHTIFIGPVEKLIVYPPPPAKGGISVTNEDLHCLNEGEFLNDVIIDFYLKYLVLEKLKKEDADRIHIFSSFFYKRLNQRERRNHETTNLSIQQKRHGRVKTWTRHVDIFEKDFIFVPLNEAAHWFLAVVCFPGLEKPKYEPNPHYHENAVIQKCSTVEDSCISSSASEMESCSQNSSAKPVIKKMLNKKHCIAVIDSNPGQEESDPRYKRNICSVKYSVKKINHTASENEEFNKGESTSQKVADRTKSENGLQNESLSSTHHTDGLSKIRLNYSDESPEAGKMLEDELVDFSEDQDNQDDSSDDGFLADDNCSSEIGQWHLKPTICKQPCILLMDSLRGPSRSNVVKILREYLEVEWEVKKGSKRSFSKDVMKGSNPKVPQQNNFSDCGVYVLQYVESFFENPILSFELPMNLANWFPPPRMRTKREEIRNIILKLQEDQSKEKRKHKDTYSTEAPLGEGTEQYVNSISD
SENP7 inh: blocks the human protease SENP7. recombinant SENP7, Z-RLRGG-aminoluciferin luminescence, 40 min. inhibition, % at 5 µM. actives 1.5% (n = 330,000). AID 434973;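 active means inhibition above about 50% at the single test dose, limit read from the data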
SENP8 block-2: SENP8 (human) protease inhibition; Q96LD8; recombinant SENP8, Nedd8 substrate fluorescence; inhibition, % at 20 µM; actives 0.64% (n = 360,000); AID 602440; in the data active means inhibition mostly above about 40%, no sharp cut-off; inactive means mostly below about 27%
Of the large screens only hits and unclear results are named; the others gave an inactive call. The list is not random: actives were taken first. Their share in the collection is about 2.4%.

COc1ccc(C(=O)/C=C/c2ccc(N3CCCCC3)c([N+](=O)[O-])c2)c(OC)c1	SENP8 block-2 41 (no result: SENP8 block-1, SENP6 inh, SENP7 inh)
Brc1cc2c(cc1C1Nc3ccccc3C3C=CCC31)OCO2 (stereo not given)	SENP8 block-2 40
CC(=O)OC(C)C1C2=C(C(=O)CC1(C)O)C(=O)c1c(ccc(-c3ccc4c(c3O)C(=O)C3=C(C4=O)C(C(C)OC(C)=O)C(C)(O)CC3=O)c1O)C2=O (stereo not given)	SENP8 block-2 49 (no result: SENP8 block-1, Platelet DG rel, SENP6 inh, SENP7 inh)
O=C1NC(=O)C2(CCC(C(=O)O)C2)N1 (stereo not given)	Platelet DG rel 50
O=[N+]([O-])c1ccccc1C1Nc2cccc3cccc(c23)N1	SENP8 block-2 51
CCCCCCCC(=O)NC1=NC(=O)C(C)(C)S1	none
Nc1nc2ccccc2cc1-c1cccs1	none
COC1=C(Br)C(=O)c2nc(C)ccc2C1=O	SENP8 block-2 86 (no result: SENP8 block-1, Platelet DG rel, SENP6 inh, SENP7 inh)
CC1OC(CC(=O)O)CC2=C1C(=O)c1c(O)cccc1C2=O (stereo not given)	SENP8 block-2 89 (no result: SENP8 block-1, Platelet DG rel, SENP6 inh, SENP7 inh)
Cc1cccc(NC(=O)/C(C#N)=C/c2ccccc2O)n1	none
CNC(=O)c1c(NC(=O)c2cccc(C)c2)sc2c1CCC2	none
CC1CC(C)CN(CC(O)COCc2ccccc2)C1 (stereo not given)	none
Cn1cc(/C=C2\SC(=O)N(c3ccc(O)cc3)C2=O)c2ccccc21	SENP6 inh 63.7
CN(C)CCCO[C@@H]1[C@H]2OC(C)(C)O[C@H]2O[C@@H]1[C@H](O)CO	none (no result: Platelet DG rel)
COc1ccccc1CNC(=O)CCCc1nnc2n(C)c(=O)c3sccc3n12	none
Oc1ccc(/C=N/N(Cc2ccccc2)c2ccccc2)c(O)c1O	SENP8 block-2 56 (no result: SENP8 block-1, SENP6 inh, SENP7 inh)
COc1cc(CN(C)C)cc(C=O)c1O	none
COC(=O)[C@]12CCCCC=C1N(CCC1=CCCCC1)C(=O)[C@H](CC(=O)NCc1cccc3ccccc13)C2	none (no result: SENP8 block-1, Platelet DG rel, SENP6 inh, SENP7 inh)
Cn1ncc2c(N3CCN(c4ccc(Cl)c(Cl)c4)CC3)ncnc21	none
CCOc1cc(/C=C2/SC(=S)N(CC(=O)O)C2=O)ccc1OC(=O)c1cccs1	none
COc1cc([N+](=O)[O-])ccc1-c1ccc(/C=C2\C(=O)ON=C2c2ccccc2)o1	none (no result: SENP8 block-1, Platelet DG rel, SENP6 inh, SENP7 inh)
CSc1ccc(CN2CCC(C(=O)NCc3ccc(C)cc3)CC2)cc1	none
COc1ccc(C(=O)N2N=C(c3cccc(NS(C)(=O)=O)c3)CC2c2cccs2)cc1 (stereo not given)	none
CCC(c1ccccc1)C(CC)c1cc(O)c(O)c(O)c1 (stereo not given)	SENP8 block-2 64 (no result: SENP8 block-1, Platelet DG rel, SENP6 inh, SENP7 inh)
CCCc1cc(C(=O)N2CCCC(Cc3ccccc3C)(C(=O)OCC)C2)no1 (stereo not given)	none
Cc1ccc(-n2cc(C(=O)c3ccc4ccccc4c3O)cn2)cc1	none
COc1cc(/C=C2/C(=O)N(c3ccccc3)N=C2C)ccc1OS(=O)(=O)c1ccccc1	none (no result: SENP8 block-2)
O=[N+]([O-])c1ccc(-c2ccc(/C=N/O)o2)cc1	none
O=C(CSc1nnc(NC(=O)c2ccccc2Cl)s1)Nc1ccc2c(c1)oc1ccccc12	SENP7 inh 82 (no result: SENP8 block-2)
CCC(NC(=O)CCc1nnc(-c2cc(C)on2)o1)C12CC3CC(CC(C3)C1)C2 (stereo not given)	none
C=CCOC(=O)/C=C/C(=O)NC(N)=O	none
CN(C)CCOC(=O)C1(c2ccccc2)CCCC1	Platelet DG rel 66
COC1=CC(=O)C(OC)=C(OC)C1=O	SENP8 block-2 41 (no result: SENP8 block-1, Platelet DG rel, SENP6 inh, SENP7 inh)
COc1ccc(CNC(=O)CSc2ncn[nH]2)cc1OC	none
O=C(NC1CCN(C(=O)Nc2ccc(F)cc2)CC1)c1ccc(F)cc1	none
CCOC(=O)Cn1c(=NC(=O)CSC(C)=O)sc2ccccc21	Platelet DG rel 87
O=[N+]([O-])c1ccc2c(c1Nc1ccccc1)=NC1(CCCCC1)N=2	SENP8 block-2 45
Cc1ccc(CSc2[nH]c(=O)ncc2C)cc1	none
CCOc1ccc2nc3cc(NCc4ccc(OC)cc4)ccc3c(N)c2c1	SENP6 inh 51
NC(=S)NN=Cc1nccc2c(N)cccc12	SENP8 block-2 62 (no result: SENP8 block-1, Platelet DG rel, SENP6 inh, SENP7 inh)
CN(C)CCNc1ccc(CO)c2sc3ccc(O)cc3c(=O)c12	SENP8 block-2 45 (no result: SENP8 block-1, Platelet DG rel, SENP6 inh, SENP7 inh)
CC1=NN(c2ccccc2)C(=O)/C1=C/c1ccc[nH]1	SENP8 block-2 46
CCC(=O)NC(=S)Nc1ccc(-c2nc3ccc(C)cc3s2)cc1	none
CCCCNC(=O)C[C@@H]1C[C@@]2(C(=O)OC)CCCCC=C2N(Cc2ccc(Cl)cc2Cl)C1=O	none (no result: SENP8 block-1, Platelet DG rel, SENP6 inh, SENP7 inh)
COc1cc(/C=N/NC(=S)Nc2cccc(C(=O)O)c2)ccc1O	none
CCN(CC)S(=O)(=O)c1cc([N+](=O)[O-])ccc1N=Nc1c(O)[nH]c2ccccc12	SENP8 block-2 42.9 (no result: SENP8 block-1, SENP6 inh, SENP7 inh)
Cc1ccc(C(=O)N/N=C/c2ccc3c(c2)OCO3)o1	SENP6 inh 61.4, SENP7 inh 58.9
CCC(C)C(=O)N1c2ccccc2C(=C2SC(C(=O)OC)=C(C(=O)OC)S2)C(=S)C1(C)C (stereo not given)	SENP8 block-2 56 (no result: Platelet DG rel)
C[C@H]1CN([C@@H](C)CO)C(=O)c2cc(C#CC3CCCC3)cnc2O[C@H]1CN(C)C(=O)Cc1ccccn1	none (no result: SENP8 block-1, Platelet DG rel, SENP6 inh, SENP7 inh)
CCN(CC)c1ccc2cc(-c3nc4ccccc4[nH]3)c(=O)oc2c1	SENP8 block-1 51, SENP6 inh 69, SENP7 inh 95
COc1ccc(N2C(=O)c3ccccc3NC(=O)C2C(=O)Nc2ccc3c(c2)OCCO3)cc1 (stereo not given)	none (no result: SENP8 block-1, Platelet DG rel, SENP6 inh, SENP7 inh)
NC(=O)c1ccsc1NC(=O)c1coc2ccccc2c1=O	SENP8 block-1 66, SENP6 inh 83, SENP7 inh 79
COc1ccc(OCc2cc(C(=O)O)c(C)o2)cc1	SENP8 block-1 89, SENP6 inh 92, SENP7 inh 92 (no result: SENP8 block-2)
COc1ccc(/C=C2/C(=O)N(c3ccccc3)N=C2C)cc1Br	SENP8 block-2 46
Cc1cc(C)c(S(=O)(=O)/N=C2\C=C(Nc3ccc(C(=O)O)cc3)C(=O)c3ccccc32)c(C)c1	SENP8 block-1 88, SENP6 inh 89, SENP8 block-2 57
N#C/C(=C\c1ccc(O)c(O)c1)C(=O)Nc1ccccc1	SENP8 block-1 71.0, SENP6 inh 79.5 (no result: Platelet DG rel)
O=c1[nH]c2c(s1)C=Nc1ccccc1N2	Platelet DG rel 77
COc1ccc(NC(=O)c2c(C)noc2C(C)C)cc1S(=O)(=O)N1CCCCC1	none (no result: Platelet DG rel)
CCOc1ccccc1C(=O)Nc1c[nH]c(=O)[nH]c1=O	Platelet DG rel 88
CO/N=C/C(=N\Nc1ccc(C)cc1)C(=O)c1ccc(OC)cc1	SENP8 block-2 51
Cc1ccnn1CC(=O)N/N=C/c1ccc([N+](=O)[O-])s1	SENP6 inh 51
CCC(=O)Nc1cccc(-c2ccc(N3CCN(C)CC3)nn2)c1	none
CCCCNC(=O)C(NC(=O)c1ccc(-c2ccccc2)cc1)C(=O)c1ccccc1 (stereo not given)	none (no result: SENP8 block-1, Platelet DG rel, SENP6 inh, SENP7 inh)
O=C1C(=Cc2cccn2-c2ccc(O)cc2)C(=O)c2ccccc21	SENP8 block-2 27.9
Cc1cc(=O)[nH]c(N/N=C/c2c(C)nn(-c3ccccc3)c2C)n1	none
